# Sampled rows, rich in hits. Any-hit rate of the full collection: about 8%.
# HT1080 IDH1KD tx = HT-1080 IDH1 knockdown cell toxicity (counter line) | HT-1080 IDH1 knockdown viability, ATP luminescence, 48 h | Potency, µM (highest dose often 46.1 µM), without a hit: at the top dose activity, negative = toxicity, actives largely listed as cytotoxic | 360,000 compounds, 2% hits | AID 686971;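 note: 0% = DMSO wells and -100% = cell-free medium wells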
#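 Cytotoxicity counter-line: IDH1KD HT-1080, 48 h, CellTiter-Glo. Curves classed by r2, magnitude and activity.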
# MCF10A rereplic = inducers of DNA re-replication in MCF 10A breast cells. 350,000 compounds, 2.9% hits. AID 624296. Potency, µM (series often up to 46.1 µM), without a hit: at the top dose activity, positive = re-replication, hits mostly activators. MCF 10A DNA re-replication, Hoechst nuclear intensity, 48 h; note: % of control where 0% means no effect; nearly all actives have a fitted effect of over 50% in size
# KB-3-1 cytotox = KB-3-1 parental cell cytotoxicity. KB-3-1 viability, CellTiter-Glo ATP luminescence, 72 h. Potency, µM (titrated, usually from 46.1 µM), usual class: cytotoxic. 400,000 compounds, 1.4% hits; note: % is set by controls: 0 for no effect and ±100 for the full control effect; nearly all actives have a fitted effect of over 60% in size
#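 72 h, 37 °C compound treatment of KB-3-1 parental cells; CellTiter-Glo added, 10 min, luminescence read. Data corrected against DMSO-only plates and normalized before curve fitting.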
# SW480 rerep = inducers of DNA re-replication in SW480 colon cancer cells. SW480 DNA re-replication, Hoechst DNA content imaging, 48 h. Potency, µM (highest dose often 46.1 µM), without a hit: at the top dose re-replication activation, actives largely listed as activators. 340,000 compounds, 1.8% hits; note: % of control where 0% means no effect; nearly all actives have a fitted effect of over 55% in size
#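 250 cells/well; 23 nL cpd via pin tool; 48 hr, 37 C, 5% CO2; Hoechst 40 min; imager read of total nuclear intensity, ex 405/em 500-530 nm.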
# KB-V1 cytotox = KB-V1 MDR subline cytotoxicity; 400,000 compounds, 3.4% hits; AID 1347076; Potency, µM (series often up to 46.1 µM), most hits filed as cytotoxic; KB-V1 MDR cells viability, CellTiter-Glo, 72 h; note: % is set by controls: 0 for no effect and ±100 for the full control effect; nearly all actives have a fitted effect of over 60% in size
#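 Luminescent ATP read-out (CellTiter-Glo, 10 min) measures survival of drug-selected KB-V1 MDR cells after 72 h, 37 degrees C compound exposure. Medium: phenol-red-free DMEM, 10% FBS. Values from fitted concentration-response curves.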
# HT1080-NT tox = kills 2HG-producing HT-1080-NT fibrosarcoma cells | Potency, µM (series often up to 46.1 µM), for inactives: top-dose activity, negative = less viability, actives largely listed as cytotoxic | 360,000 compounds, 1.6% hits | HT-1080-NT fibrosarcoma viability, CellTiter-Glo ATP luminescence, 48 h;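 note: NT is the 2HG producing partner of a matched IDH1 knockdown line; 0% = DMSO-treated cells and -100% = media-only wells without cells; nearly all actives have a fitted effect of over 55% in size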
#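 750 cells/well, RPMI + 5% FBS; 2 h settle, compound pin-transfer, 48 h at 37 degrees C. CellTiter-Glo 10 min RT, luminescence. Normalized to DMSO and media-only wells.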
# Starred values were filed as active, the others as inactive; i = inactive; u = inconclusive; x = no result given; ! = not active in a repeat; [ ] = another dose, or the depositor's remark. Calls come from the whole dose curve; as a rule, active = well fitted curve in the direction sought with a large enough effect; inconclusive = small, poorly fitted or top-dose-only effect, or another doubt; inactive = no such curve, though single readings can be large; an effect the other way counts as inactive or inconclusive. Potency is the fitted concentration of half-maximal effect.
SMILES,HT1080 IDH1KD tx,MCF10A rereplic,KB-3-1 cytotox,SW480 rerep,KB-V1 cytotox,HT1080-NT tox
CC1=NN(C(N)=S)C(=O)C1N=Nc1cccc(Cl)c1 (stereo not given),-19%,4%,i,-17%,i,-14%
COc1ccc(C(NC(C)=O)c2cc(Cl)c3cccnc3c2O)cc1 (stereo not given),12µM*,u,u,18%,i,u
COc1cc(/C=C(\C#N)C(N)=O)ccc1OCc1c(C)no[n+]1[O-],1%,1%,i,-24%,u,0%
CCOc1ccc(C(c2c(O)cc(C)n(Cc3ccco3)c2=O)N2CCCCC2)cc1 (stereo not given),x,x,i,x,i,x
COc1ccc(NC(=O)c2cc(C)on2)cc1OC,-4%,0%,i,-12%,i,8%
CCOC(=O)[C@]12CCC=C1N(Cc1ccco1)C(=O)[C@H](CC(=O)NCc1cccs1)C2,2%,x,i,x,i,22%
O=C1CC(c2cccc(Cl)c2)CC(O)=C1C=NC1CCCC1 (stereo not given),8%,u,i,1%,21µM*,-2%
COc1cc(C(=O)N/N=C(\C)c2ccccn2)cc(OC)c1OC,u,u,6.5µM*,3.7µM*,7.3µM*,u
Cc1ccc(O)c(Nc2nc3ccccc3c3nncn23)c1,x,x,i,x,i,x
O=C(NC(c1cccnc1)C(F)(F)F)c1cc(COc2ccc3c(c2)CCCC3)on1 (stereo not given),-23%,u,21µM*,u,u,-16%
COc1cccc(-n2c(SCC(=O)Nc3cc(C)on3)nc3ccccc3c2=O)c1,-25%,-1%,i,6%,i,1%
O=C(COC(=O)Cc1cccc(F)c1)NCCc1ccccc1,10%,-2%,i,2%,i,-6%
N#Cc1ccc(-c2ccc(OCC(=O)NCCc3ccccc3)cc2)cc1,1%,6%,i,0%,5.2µM*,3%
O=C(NCCOc1ccccc1)c1cc([N+](=O)[O-])ccc1N1CCOCC1,7.3µM*,10µM*,u,2.9µM*,u,u
COc1ccc(-c2nnc(NC(=O)c3ccc(S(=O)(=O)N4CCc5ccccc5C4)cc3)o2)cc1,-19%,-4%,u,u,10µM*,u
C[C@H](CO)N1C[C@H](C)[C@@H](CN(C)Cc2cccc(C(F)(F)F)c2)OCc2cnnn2CCCC1=O,3%,x,i,x,i,3%
C[N+]1(CC(=O)c2ccc3ccccc3c2)CCOCC1,x,x,u,x,i,x
COc1cc(C2N(c3ccccc3)CCN2c2ccccc2)ccc1OC(C)=O,6%,-2%,i,-5%,i,10%
O=c1cc(C(F)(F)F)oc2c1ccc1ccccc12,13%,-1%,i,-4%,i,24%
Cc1cc(Nc2ccc(C)c(Cl)c2)n2nc(-c3ccccc3)nc2n1,x,x,i,x,i,x
Cc1ccccc1OCC(=O)Nc1c2c(nn1C(C)(C)C)CS(=O)(=O)C2,-18%,2%,i,18µM*,i,3%
COC1CCN(Cc2cn(Cc3ccccc3)nc2-c2cc3ccccc3o2)CC1,26µM*,2%,u,u,u,u
O=S(=O)(CCSc1nc2ccccc2o1)c1nc2ccccc2s1,6.3µM*,u,i,4.6µM*,i,10µM*
O=C(c1cc(NC(=O)C23CC4CC(CC(C4)C2)C3)cc(NC(=O)C23CC4CC(CC(C4)C2)C3)c1)N1CCCCC1,-29%,13%,u,13µM*,u,-5%
COC(=O)C=CC(=NNc1ccccc1)c1ccccc1,-20%,18µM*,i,u,i,-14%
SMILES,HT1080 IDH1KD tx,MCF10A rereplic,KB-3-1 cytotox,SW480 rerep,KB-V1 cytotox,HT1080-NT tox
CCOc1ccc(N(CC(=O)N2CCOCC2)S(=O)(=O)c2ccc(SC)cc2)cc1,0%,-5%,i,-2%,u,13%
Cc1sc2nc(CSc3nnc(Cc4cccs4)n3C3CCCCC3)[nH]c(=O)c2c1C,-1%,-9%,i,-1%,i,-2%
Cc1cc(C)n(-c2nnc3n2N=C(c2ccccc2)CS3)n1,5%,1%,i,0%,i,2%
CC1CCN(S(=O)(=O)c2cc(C(=O)NCc3ccc(N(C)C)cc3)n(C)c2)CC1,x,x,i,x,i,x
Oc1ccc(Br)cc1-c1nc2cnccn2c1NC1CCCCC1,-18%,8%,i,u,i,u
CCCCCn1c(CN2CCN(C(=O)OCC)CC2)nc2c1c(=O)n(C)c(=O)n2C,4%,-2%,i,1%,i,1%
CCn1c(SCC(=O)Nc2ccc(C(C)=O)cc2)nc2nc3c(cc2c1=O)CCCC3,-9%,u,i,2%,i,6%
CCOc1ncccc1C(=O)Nc1cc(S(=O)(=O)N2CCCCC2)ccc1C,-1%,3%,i,-19%,i,1%
O=C(NC1CC1)c1ccc(S(=O)(=O)NCC2CCCCC2)cc1,10%[9.24 µM],5.8µM*,i,0%,i,3%
CCOC(=O)N(NC(=O)C(O)(CC(C)C)CC(C)C)c1ccccc1,13%,u,i,4%,u,2%
Cc1ccc2cccc(NC(=O)COc3ccccc3Cl)c2n1,x,x,i,x,i,x
Cc1ccc2nc(N3C(=O)C(O)=C(C(=O)c4ccco4)C3c3ccc(C)o3)sc2c1 (stereo not given),u,21µM*,i,u,i,u
Cn1nnnc1SCC(=O)Nc1ccc(Oc2ccc(Cl)cc2)cc1,u,8.2µM*,i,15µM*,i,-15%
CCOc1ccc(OCC)c(NC(=O)CN2CCN(c3cccc(C)c3)CC2)c1,-5%,u,u,u,i,-4%
COc1ccc(-c2nc(-c3ccccc3OC)no2)cc1OC,-19%,u,u,-6%,6.5µM*,-4%
Cc1ccc2c(c1)C(=O)OC(C(=O)Nc1ncc(Cc3ccccc3Cl)s1)C2 (stereo not given),x,x,i,x,i,x
CC(CNC(=S)Nc1cc(F)cc(F)c1)CSc1ccc(Cl)cc1 (stereo not given),u,-1%,i,2%,u,18µM*
O=C(CCc1ccccc1)NC(NC(=S)Nc1cccc(Cl)c1)C(Cl)(Cl)Cl (stereo not given),17%,5.8µM*,i,-11%,u,10%
COc1cc(C(=O)NCC(c2ccco2)N2CCCC2)ccc1OCc1c(C)noc1C (stereo not given),11%,0%,u,3%,10µM*,18%
Cc1cccc(OCCC(=O)NO)c1,-14%,x,x,x,x,u
COc1ccc2cc(CN(C(=O)Nc3ccccc3OC)C3CCCC3)c(=O)[nH]c2c1,u,u,i,u,u,-16%

# Screening data deposited in PubChem BioAssay by National Center for Advancing Translational Sciences (NCATS).
